BRCA1 expr up = qHTS Assay to Identify Small Molecule Activators of BRCA1 Expression. AID 624202, 2012. Potency, µM (highest dose often 46.1 µM), hits mostly activators. 380,000 tested, 1.1% active. MCF7-BRCA1-FFLuc reporter, luminescence, 48 h; response scale: scaled: vehicle 0%, 10 µM genistein 100%; further: nearly all actives have a fitted effect of over 80% in size
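Quantitative HTS in MCF7 cells stably reporting BRCA1 expression via firefly luciferase. Compound treatment lasts 48 h at 37 °C in phenol-red free MEM. Activation is expressed relative to genistein at 10 microM and DMSO.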
PTHR1 agonist = qHTS for PTHR1 Agonists: Primary Screen | Parathyroid hormone/parathyroid hormone-related peptide receptor (Homo sapiens), Q03431 | HEK293 GP2 PTHR1 cells, GloSensor cAMP luminescence, 1 h | Potency, µM (doses to about 115 µM), actives largely listed as activators | 410,000 tested, 0.075% active; further: nearly all actives have a fitted effect of over 55% in size
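HEK-293-derived GP2 cells expressing PTHR1 and a GloSensor cAMP reporter, 3,000/well, plated overnight, given luciferin plus IBMX (each 0.5 mM as added) for 1 h at 37 °C, then compound for 1 h at 37 °C. Luminescence was read after 15 min at room temperature.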
DRD3 agonist = qHTS of D3 Dopamine Receptor Agonist: qHTS. AID 652048, 2013. D(3) dopamine receptor (Homo sapiens), P35462. 410,000 tested, 0.58% active. max activation, %. D3R DiscoveRx beta-arrestin cells, luminescence, 90 min; in the data active means max activation above about 30%
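Agonist-mode cell screen: cells plated at 1500/well and incubated overnight at 37 °C, then exposed to library compounds for 90 min at 37 °C. Detection reagent was added for 30–60 min at room temperature, and luminescence was read.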
RGS4 inh = Inhibitors of Regulator of G Protein Signaling (RGS) 4: qHTS; 390,000 tested, 0.039% active; Potency, µM (titrated, usually from 114 µM), hits mostly inhibitors; AID 504845, 2011; Transcreener GDP fluorescence polarization, RGS4-accelerated GTP hydrolysis; Regulator of G-protein signaling 4 (Homo sapiens), P49798; further: nearly all actives have a fitted effect of over 75% in size
Target sequence (P49798 whole entry, looked up): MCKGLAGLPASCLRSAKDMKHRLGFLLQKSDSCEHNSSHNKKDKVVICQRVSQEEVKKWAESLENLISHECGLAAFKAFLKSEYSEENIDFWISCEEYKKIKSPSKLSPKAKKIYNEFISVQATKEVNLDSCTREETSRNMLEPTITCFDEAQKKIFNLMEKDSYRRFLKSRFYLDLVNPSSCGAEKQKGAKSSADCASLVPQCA
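MLSMR compounds (23 nl, pin-transferred) preincubated 10 min at room temperature with a 500nM (2x) first reagent, then RGS4 at 900nM (2x) plus Transcreener GDP mix added; fluorescence polarization (620/688 nm) read before and after 90 min at 30 °C.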
B2AR arrestin = qHTS assay of beta-arrestin-biased ligands of beta2-adrenergic receptor | Beta-2 adrenergic receptor (Homo sapiens), P07550 | beta-arrestin recruitment to beta2AR, cell-based reporter | Potency, µM (top dose mostly 46.1 µM), hits mostly activators | 330,000 tested, 0.02% active | AID 492947, 2010; further: nearly all actives have a fitted effect of over 65% in size
Target sequence (P07550 whole entry, looked up): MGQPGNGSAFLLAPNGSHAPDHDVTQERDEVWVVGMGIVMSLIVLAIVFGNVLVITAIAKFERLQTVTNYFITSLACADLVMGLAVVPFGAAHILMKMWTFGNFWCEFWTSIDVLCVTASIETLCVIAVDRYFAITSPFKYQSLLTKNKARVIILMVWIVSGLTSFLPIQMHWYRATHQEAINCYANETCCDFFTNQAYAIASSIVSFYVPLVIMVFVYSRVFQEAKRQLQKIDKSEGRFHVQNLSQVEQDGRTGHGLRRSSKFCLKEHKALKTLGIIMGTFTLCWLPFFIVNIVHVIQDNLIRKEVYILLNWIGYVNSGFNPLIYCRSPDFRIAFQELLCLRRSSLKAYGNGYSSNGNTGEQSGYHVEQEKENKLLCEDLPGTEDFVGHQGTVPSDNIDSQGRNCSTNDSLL
D3 antag = qHTS of D3 Dopamine Receptor Antagonist: qHTS; max response, negative = inhibition, %; 360,000 tested, 2.5% active; D3R cells, DiscoveRx beta-arrestin luminescence, antagonist mode; stronger effect = lower value; in the data active means max response below about -50%; inconclusive means no clear call, values can overlap the other calls
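Cells expressing the human receptor were seeded at 1500 cells/well, incubated overnight at 37 degrees C in 5% CO2, then exposed to library compounds with dopamine controls for 90 minutes at 37 degrees C before luminescent detection.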
A number is an active result; [ ] = dose if it differs, or a comment. Compounds with a hit are over-represented: about 3.7% of the library has one in this group of screens. Unless noted, the call rests on the fitted dose curve; in most records, active means well fitted curve in the direction sought with a large enough effect; inconclusive means small, poorly fitted or top-dose-only effect, or another doubt; inactive means no such curve, though single readings can be large; an effect the other way counts as inactive or inconclusive.

For CN(C)CCNC(=O)C12CC3(C)CC(C)(CC(C)(C3)C1)C2 the results were BRCA1 expr up inactive, PTHR1 agonist inactive, DRD3 agonist inactive, RGS4 inh inactive, B2AR arrestin inactive and D3 antag -52.
`O=c1[nH]c(Cc2ccccn2)nc2scc(-c3ccccc3Cl)c12` gave BRCA1 expr up inactive, PTHR1 agonist inactive, DRD3 agonist inactive, RGS4 inh inactive, B2AR arrestin inactive and D3 antag inactive.
Cc1ccc(CN2C(=O)C(CC(C)C)Nc3ncnc(N4CCN(c5ccccn5)CC4)c32)cc1 (stereo not drawn) was read as BRCA1 expr up inactive, PTHR1 agonist inactive, DRD3 agonist inactive, RGS4 inh inactive, B2AR arrestin inactive and D3 antag -88.4.
Screening Cc1[nH]n(-c2cccc(Cl)c2)c(=O)c1C=NCc1ccco1 returned BRCA1 expr up 11µM, PTHR1 agonist inactive, DRD3 agonist inactive, RGS4 inh inactive, B2AR arrestin inactive and D3 antag inactive.
`CCCOc1ccc(CSc2ncn[nH]2)cc1` gave BRCA1 expr up inconclusive, PTHR1 agonist inactive, DRD3 agonist inactive, RGS4 inh inactive[11.4 µM], B2AR arrestin inactive and D3 antag -82.
Screening Cc1ccc(C(C)C)cc1OCC(=O)N/N=C/c1ccc2c(c1)OCCO2 returned BRCA1 expr up inactive, PTHR1 agonist inactive, DRD3 agonist 48, RGS4 inh inactive, B2AR arrestin inactive and D3 antag inactive.
For COc1ccc(C(=O)NC2=NCCS2)cc1 the results were BRCA1 expr up 3.2µM, PTHR1 agonist inactive, DRD3 agonist inactive, RGS4 inh inactive, B2AR arrestin inactive and D3 antag inactive.
Screening O=C(c1ccco1)N1N=C(c2ccco2)CC1c1ccc(Cl)cc1Cl (stereo not drawn) returned BRCA1 expr up inactive, PTHR1 agonist inactive, DRD3 agonist inactive, RGS4 inh inactive, B2AR arrestin inactive and D3 antag inactive.
Cc1cc2nc(N)sc2cc1[N+](=O)[O-] was read as BRCA1 expr up 13µM, PTHR1 agonist inactive, DRD3 agonist inactive, RGS4 inh inactive, B2AR arrestin inactive and D3 antag inactive.
CCCCn1nnc(NC(=O)c2ccc(-c3ccccc3[N+](=O)[O-])o2)n1 was read as BRCA1 expr up inactive, PTHR1 agonist inactive, DRD3 agonist inactive, RGS4 inh inactive, B2AR arrestin inactive and D3 antag inconclusive.
For O=C(NC(=S)Nc1ccccn1)c1cc(-c2ccccc2)nc2ccccc12 the results were BRCA1 expr up inactive, PTHR1 agonist inactive, DRD3 agonist inactive, RGS4 inh inactive, B2AR arrestin inactive and D3 antag inactive.
Screening CCN(CC)C(=O)C1CC(c2ccc(OC)cc2)=NO1 (stereo not drawn) returned BRCA1 expr up 10µM, PTHR1 agonist inactive, DRD3 agonist inactive, RGS4 inh inactive, B2AR arrestin inactive and D3 antag inactive.
O=C(NCC1CC1)c1cccc2c(-c3ccc(F)c(F)c3)coc12 was read as BRCA1 expr up 3.5µM, PTHR1 agonist inactive, DRD3 agonist inactive and D3 antag inactive.
Screening O=C(OCCOc1cccc(Cl)c1)C1CCN(S(=O)(=O)c2ccccc2)CC1 returned BRCA1 expr up inactive, PTHR1 agonist inactive, DRD3 agonist inactive, RGS4 inh inactive, B2AR arrestin inactive and D3 antag inactive.
For COc1cc(C2c3[nH]c4ccccc4c3CC3COC(=O)N32)cc(OC)c1O (stereo not drawn) the results were BRCA1 expr up inactive, PTHR1 agonist inactive, DRD3 agonist inactive, RGS4 inh inactive and D3 antag inactive.
Screening Cc1c(NC(=O)Nc2cccc(C(F)(F)F)c2)sc2nc3n(c(=O)c12)CCC(C)CC3 (stereo not drawn) returned PTHR1 agonist inactive, DRD3 agonist inactive and RGS4 inh inactive.
Screening CCc1ccc(NC(=O)CN2C(=O)c3ccccc3Sc3ccc(C(=O)N4CCCC4)cc32)cc1 returned PTHR1 agonist inactive, DRD3 agonist inactive and RGS4 inh inactive.
Screening CCNC(=S)NNC(=O)c1cc(-c2cccc(OCC)c2)nc2ccccc12 returned BRCA1 expr up inconclusive, PTHR1 agonist inactive, DRD3 agonist inactive, RGS4 inh inactive, B2AR arrestin inactive and D3 antag inactive.
For CCOC(=O)C1=C(COc2ccccc2)NC(=O)NC1c1ccc(Br)cc1 (stereo not drawn) the results were BRCA1 expr up inactive, PTHR1 agonist inactive, DRD3 agonist inactive, RGS4 inh inactive, B2AR arrestin inactive and D3 antag inactive.
Screening COc1ccc([C@H]2C[C@@H](O)[C@H](n3cc(C4CC4)nn3)CN2Cc2cccs2)cc1 returned BRCA1 expr up inactive, PTHR1 agonist inactive, DRD3 agonist inactive and D3 antag inactive.
`COc1ccccc1-c1cc2nc(-c3ccccc3)cc(N3CCN(C(=O)c4ccco4)CC3)n2n1` gave BRCA1 expr up inactive, PTHR1 agonist inactive, DRD3 agonist 39.0 and D3 antag inactive.
Screening CC(=Nc1ccc(O)cc1)c1sc2ccccc2c1O returned BRCA1 expr up inactive, PTHR1 agonist inactive, DRD3 agonist inactive, RGS4 inh inactive, B2AR arrestin inactive and D3 antag inactive.
For NC(=NCc1ccccc1)C(N=Nc1ccccc1)C(=O)NCc1ccccc1 (stereo not drawn) the results were BRCA1 expr up inactive, PTHR1 agonist inactive, DRD3 agonist inactive, RGS4 inh inactive and D3 antag inactive.
COc1ccc(C(CCN2CCN(c3ccccc3)CC2)c2c(OC)cc(OC)c3c(-c4ccccc4)cc(=O)oc23)cc1 (stereo not drawn) was read as BRCA1 expr up inactive, PTHR1 agonist inactive, DRD3 agonist inactive, RGS4 inh inactive, B2AR arrestin inactive and D3 antag -53.2.
For O=c1cc(CN2CCN(Cc3ccccc3)CC2)c2ccc(O)cc2o1 the results were BRCA1 expr up inactive, PTHR1 agonist inactive, DRD3 agonist inactive, RGS4 inh inactive, B2AR arrestin inactive and D3 antag inactive.
COc1cc(NC(=O)NCCn2nnc3cc(S(=O)(=O)N(C)C)ccc32)cc(OC)c1OC was read as BRCA1 expr up inactive, PTHR1 agonist inactive, DRD3 agonist inactive and RGS4 inh inactive.
Screening Cc1ccc(Nc2nc(N)nc(CN3CCc4ccccc4C3)n2)cc1 returned BRCA1 expr up inactive, PTHR1 agonist inactive, DRD3 agonist inactive, RGS4 inh inactive, B2AR arrestin inactive and D3 antag -64.
Screening COc1ccccc1CNCC(=O)Nc1ccc(N2CCOCC2)cc1 returned BRCA1 expr up inactive, PTHR1 agonist inactive, DRD3 agonist inactive, RGS4 inh inactive[11.4 µM], B2AR arrestin inactive and D3 antag inactive.

High-throughput results deposited in PubChem by National Center for Advancing Translational Sciences (NCATS).
